Data as given in PubChem BioAssay AID624405 (Broad Institute, 2012).
Screen size: about 1,900 compounds; about 250 (13%) were called active. Another 4% or so got no clear call; they are omitted.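 The calls were made as follows: active = fitted curve reaches 40% rescue activity at or below the top valid dose, in every test run; inconclusive = test runs disagree, some active and some inactive; inactive = every run misses the threshold or moves the wrong way.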 Not all results are given here. Measured potencies and affinities stand elsewhere.

Assay: suppressors of statin myotoxicity in myotubes, dose response, cell-based, C2C12 myotubes, ATP luminescence, cherry pick (AID 624405);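 also: myotubes are challenged with simvastatin at 10 µM to lower ATP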
Conditions: C2C12 myotubes + simvastatin, 48 h, scaled: DMSO wells 0, geranylgeraniol wells 100; series mostly up to 19.5 µM
With `COc1ccc(S(=O)(=O)Nc2ccc3c(c2)C(=O)N([C@@H](C)CO)C[C@H](C)[C@@H](CN(C)S(=O)(=O)c2ccc(F)cc2)OCCCC[C@@H](C)O3)cc1` the outcome was “inactive”. In the case of `C[C@@H]1CCCCO[C@H](CN(C)C(=O)Nc2cccc3ccccc23)[C@H](C)CN([C@@H](C)CO)C(=O)c2cc(NC(=O)Nc3ccc4c(c3)OCO4)ccc2O1`, the outcome is reported as “inactive”. For `COc1cccc(S(=O)(=O)N(C)C[C@@H]2Oc3ncc(C#CCC(C)C)cc3C(=O)N([C@@H](C)CO)C[C@H]2C)c1`, the outcome was “inactive”. For `CC(=O)Nc1cc(-c2nn(C)c(=O)c3ccccc23)ccc1N1CCOCC1`, the outcome was “inactive”. For `C[C@@H]1CCCCO[C@H](CN(C)C(=O)C2CCCCC2)[C@H](C)CN([C@H](C)CO)C(=O)c2cc(NS(=O)(=O)c3ccccc3)ccc2O1`, the outcome was “inactive”. With `COc1ccc(CC(=O)Nc2ccc(-c3cn4ccccc4n3)cc2)cc1` the outcome was “inactive”. For `C[C@@H]1CN([C@@H](C)CO)C(=O)Cc2cc(NC(=O)C3CC3)ccc2O[C@H]1CN(C)Cc1ccc(Oc2ccccc2)cc1`, the outcome was “inactive”. With `C[C@@H]1CN([C@@H](C)CO)C(=O)Cc2cc(NC(=O)C3CCCCC3)ccc2O[C@H]1CN(C)Cc1ccc(Oc2ccccc2)cc1` the outcome was “inactive”. With `CCCCNc1ncnc2c1cnn2Cc1ccc(Cl)cc1` the outcome was “inactive”. With `O=C(CCn1c(SCC(=O)NCc2ccco2)nc2ccccc2c1=O)NCCc1ccccc1` the outcome was “inactive”. In the case of `COCCCn1c(SCC(=O)NCc2ccco2)nc2sc3c(c2c1=O)CCC3`, the outcome is reported as “inactive”. For `COc1ccc(OCC(=O)Nc2nnc(S(=O)(=O)N3CCCCCC3)s2)cc1`, the outcome was “inactive”. With `Cc1cnc(C(=O)Nc2nccs2)cn1` the outcome was “inactive”. In the case of `CCN(CC)S(=O)(=O)c1cccc(-c2nnc(SCC(=O)NCCC3=CCCCC3)n2N)c1`, the outcome is reported as “inactive”. For `CCN(C(C)=O)c1cccc2ccccc12`, the outcome was “inactive”. In the case of `CCC(C)NS(=O)(=O)c1ccc(NC(=O)C2CCN(C(=O)c3ccco3)CC2)cc1` (stereo not given), the outcome is reported as “inactive”. In the case of `CCC1CCCCN1S(=O)(=O)c1ccc(NC(=O)C2CCN(C(=O)c3ccco3)CC2)cc1` (stereo not given), the outcome is reported as “inactive”. In the case of `CC1CCN(S(=O)(=O)c2ccc(NC(=O)c3ccco3)cc2)CC1`, the outcome is reported as “inactive”. In the case of `CC1CCCN(S(=O)(=O)c2ccc(NC(=O)C3CCN(C(=O)c4ccco4)CC3)cc2)C1` (stereo not given), the outcome is reported as “inactive”. With `C[C@@H]1CCCCO[C@@H](CN(C)C(=O)Nc2cccc3ccccc23)[C@H](C)CN([C@H](C)CO)C(=O)c2cc(NC(=O)c3ccncc3)ccc2O1` the outcome was “inactive”. With `C[C@H]1CN([C@@H](C)CO)S(=O)(=O)c2ccc(-c3ccc(C(=O)N(C)C)cc3)cc2O[C@@H]1CN(C)C(=O)Cc1ccccn1` the outcome was “inactive”. For `CCOc1ncnc2c1[nH]c1ccccc12`, the outcome was “inactive”. With `COc1ccc(CN(C)C[C@@H]2Oc3ccc(NC(=O)CCC(F)(F)F)cc3CC(=O)N([C@H](C)CO)C[C@H]2C)cc1` the outcome was “inactive”. In the case of `COc1ccc(S(=O)(=O)Nc2ccc3c(c2)C(=O)N([C@H](C)CO)C[C@H](C)[C@@H](CN(C)S(=O)(=O)c2ccc(F)cc2)OCCCC[C@@H](C)O3)cc1`, the outcome is reported as “inactive”. For `O=C(O)CCC(=O)OCC1CCCCC1`, the outcome was “inactive”. With `CC(C)NC(=O)Cn1c(=O)n(CC(=O)N2CCCCC2)c(=O)c2sccc21` the outcome was “inactive”. With `C[C@H]1CN([C@@H](C)CO)C(=O)c2cc(C#CC3CC3)cnc2O[C@@H]1CN(C)S(C)(=O)=O` the outcome was “inactive”. In the case of `C[C@@H]1CN([C@H](C)CO)C(=O)c2cc(NS(C)(=O)=O)ccc2O[C@@H](C)CCCCO[C@@H]1CN(C)S(=O)(=O)c1ccc(Cl)cc1`, the outcome is reported as “inactive”. In the case of `O=c1c2c([nH]c3ccc(Br)cc13)CCCC2`, the outcome is reported as “inactive”. With `O=C(CCn1cccc1)NC1CCCc2ccccc21` (stereo not given) the outcome was “inactive”. In the case of `Cc1ccc(CN(C(=O)c2ccco2)C(C(=O)NC2CCCC2)c2ccc(N3CCOCC3)cc2)cc1` (stereo not given), the outcome is reported as “inactive”. For `COc1ccc(NC(=O)Nc2ccc3c(c2)C(=O)N([C@H](C)CO)C[C@H](C)[C@@H](CN(C)Cc2ccc(C(F)(F)F)cc2)OCCCC[C@H](C)O3)cc1`, the outcome was “inactive”. For `Cc1ccc(S(=O)(=O)N(C)C[C@@H]2Oc3c(NC(=O)Nc4ccccc4)cccc3C(=O)N([C@H](C)CO)C[C@H]2C)cc1`, the outcome was “inactive”. In the case of `Cc1ccc(S(=O)(=O)N(C)C[C@@H]2Oc3c(NC(=O)Nc4ccccc4)cccc3C(=O)N([C@@H](C)CO)C[C@@H]2C)cc1`, the outcome is reported as “inactive”. With `Cc1ccc(S(=O)(=O)N(C)C[C@@H]2Oc3c(NC(=O)Nc4ccccc4)cccc3C(=O)N([C@H](C)CO)C[C@@H]2C)cc1` the outcome was “inactive”. With `C[C@@H]1CN([C@H](C)CO)C(=O)c2cccc(NC(=O)Nc3ccccc3)c2O[C@@H]1CN(C)S(=O)(=O)c1ccccc1` the outcome was “inactive”. In the case of `c1cnc2ccc(C(c3nnnn3C3CCCC3)N3CCN(c4nc5ccccc5s4)CC3)cc2c1` (stereo not given), the outcome is reported as “inactive”. With `CC(C)NC(=O)CN1C(=O)NC(CCc2ccccc2)C1=O` (stereo not given) the outcome was “inactive”. In the case of `CCCn1c2c(c(O)c(C(=O)NC)c1=O)CCCC2`, the outcome is reported as “inactive”. In the case of `C[C@H]1CN([C@@H](C)CO)S(=O)(=O)c2ccc(C#CC3CCCCC3)cc2O[C@H]1CN(C)C(=O)Cc1ccncc1`, the outcome is reported as “inactive”. In the case of `COc1ccc(S(=O)(=O)N2CCOCC2)cc1NC(=O)CSc1ncccn1`, the outcome is reported as “inactive”. In the case of `Cc1c(N=Cc2c(O)n(Cc3ccco3)c(=O)c3ccccc23)c(=O)n(-c2ccccc2)n1C`, the outcome is reported as “inactive”. With `CCOC(=O)C1CCN(S(=O)(=O)c2nc3nc(C)cc(C)n3n2)CC1` the outcome was “inactive”. In the case of `O=C(NNC(=O)c1ccncc1)Nc1ccc(N=Nc2ccccc2)cc1`, the outcome is reported as “inactive”. With `COc1ccc(C#Cc2ccc([C@H]3[C@H]4CN(C(=O)c5ccncc5)CCCCN4[C@H]3CO)cc2)cc1` the outcome was “inactive”. In the case of `C[C@@H]1CN([C@@H](C)CO)C(=O)c2cc(NS(=O)(=O)c3cccs3)ccc2O[C@@H]1CN(C)Cc1ccc2c(c1)OCO2`, the outcome is reported as “inactive”. For `C[C@H]1CN([C@@H](C)CO)C(=O)c2cccc(NS(=O)(=O)c3cccs3)c2O[C@@H]1CN(C)C(=O)Nc1ccc(C(F)(F)F)cc1`, the outcome was “inactive”. For `Cc1cccc(OCC(=O)Nc2cc(C)ccc2O)c1`, the outcome was “inactive”. In the case of `Cc1ccc(-c2noc(-c3cccs3)n2)cc1`, the outcome is reported as “inactive”. For `COc1ccccc1-c1noc(-c2ccncc2)n1`, the outcome was “inactive”. With `Cc1ccc(C(=O)OCC(=O)Nc2ccc3c(c2)OCO3)cc1S(=O)(=O)N1CCOCC1` the outcome was “inactive”. For `CCOC(=O)C(C)n1nc(/C=C/c2ccccc2)ccc1=O` (stereo not given), the outcome was “inactive”. For `C[C@@H]1CN([C@@H](C)CO)C(=O)Cc2cc(NC(=O)Cc3cn(C)c4ccccc34)ccc2O[C@H]1CN(C)Cc1ccc(Oc2ccccc2)cc1`, the outcome was “inactive”. With `O=C(Nc1nc2c(s1)CCCC2)c1ccc(Br)o1` the outcome was “inactive”. In the case of `C[C@H](CO)N1C[C@H](C)[C@@H](CN(C)S(=O)(=O)c2cn(C)cn2)Oc2ccc(NC(=O)Nc3ccc(C(F)(F)F)cc3)cc2C1=O`, the outcome is reported as “inactive”. With `C[C@H](CO)N1C[C@H](C)[C@@H](CN(C)S(=O)(=O)c2ccc(Cl)cc2)Oc2c(NC(=O)Nc3ccc(C(F)(F)F)cc3)cccc2C1=O` the outcome was “inactive”. With `C[C@H](N)c1nnc(SCC(=O)c2ccc(Cl)cc2)o1` the outcome was “inactive”. In the case of `CC(C)CC#Cc1cnc2c(c1)C(=O)N([C@@H](C)CO)C[C@@H](C)[C@H](CN(C)S(=O)(=O)c1cccs1)O2`, the outcome is reported as “inactive”. In the case of `CCn1c(CSc2nc(C)cc(C)n2)nnc1SCC(=O)Nc1nc(-c2ccccc2)cs1`, the outcome is reported as “inactive”. With `COc1ccc(S(=O)(=O)Nc2cccc3c2O[C@H](CN(C)S(=O)(=O)c2ccc(Cl)cc2)[C@H](C)CN([C@@H](C)CO)C3=O)cc1` the outcome was “inactive”. In the case of `CCOc1ccccc1C(=O)n1nc(C)cc1C`, the outcome is reported as “inactive”. In the case of `CCCCOC(=O)Cn1c(=O)c2c(nc3n2CCCCN3c2ccc(C)cc2)n(C)c1=O`, the outcome is reported as “inactive”. With `CCOC(=O)Cn1c(=O)c2c(nc3n2CCN3Cc2ccccc2)n(C)c1=O` the outcome was “inactive”. With `O=C1c2ccccc2C(=O)N1CCC1=CCCCC1` the outcome was “inactive”. With `C[C@@H]1CN([C@H](C)CO)C(=O)c2cccc(NS(=O)(=O)c3cccs3)c2O[C@@H]1CN(C)S(=O)(=O)c1cccs1` the outcome was “inactive”. For `Fc1ccccc1OCCCN1CCOCC1`, the outcome was “inactive”. In the case of `C[C@H]1CN([C@@H](C)CO)C(=O)c2cc(/C=C/c3ccccc3)cnc2O[C@@H]1CN(C)C(=O)Nc1ccccc1F`, the outcome is reported as “inactive”. With `C=CCSc1nc(C)c2cc(C)cc(C)c2n1` the outcome was “inactive”. In the case of `CC(C)(CSc1ncccn1)NS(=O)(=O)c1ccccc1`, the outcome is reported as “inactive”. With `O=S(=O)(NCc1csc(-c2cccs2)n1)c1cccc(C(F)(F)F)c1` the outcome was “inactive”. For `COc1ccc(NC(=O)N(C)C[C@H]2OCCCC[C@H](C)Oc3ccc(NS(=O)(=O)c4c(C)noc4C)cc3C(=O)N([C@@H](C)CO)C[C@H]2C)cc1`, the outcome was “inactive”. For `Cc1cc(C)n(C(=O)c2ccc(S(=O)(=O)NCC3CCCO3)cc2)n1` (stereo not given), the outcome was “inactive”. In the case of `C[C@@H]1CN([C@@H](C)CO)C(=O)c2cccc(NC(=O)C3CCCCC3)c2O[C@H]1CN(C)S(=O)(=O)c1ccc(Cl)cc1`, the outcome is reported as “inactive”. In the case of `C[C@@H]1CCCCO[C@@H](CN(C)Cc2ccc(Cl)c(Cl)c2)[C@H](C)CN([C@@H](C)CO)C(=O)c2cc(NC(=O)Cc3ccccc3)ccc2O1`, the outcome is reported as “inactive”. For `O=c1cc(CN2CCN(Cc3ccccc3)CC2)c2cc3c(cc2o1)CCC3`, the outcome was “inactive”. With `Cc1cccn2c(=O)c3cc(C(=O)NCCC4=CCCCC4)n(C)c3nc12` the outcome was “inactive”. In the case of `Cc1sc2nc3ccc(N4CCCCC4)nn3c(=O)c2c1C`, the outcome is reported as “inactive”. With `CN(C)C(CNC(=O)NC1CCCCC1)c1cccnc1` (stereo not given) the outcome was “inactive”. With `C[C@@H]1CN([C@@H](C)CO)C(=O)c2cc(NC(=O)Nc3ccc(F)cc3)ccc2O[C@@H](C)CCCCO[C@H]1CN(C)Cc1ccncc1` the outcome was “inactive”. In the case of `COC(=O)c1cc(OC)c(OC)cc1NC(=O)Nc1cccc(C(C)=O)c1`, the outcome is reported as “inactive”. For `C[C@H]1CN([C@@H](C)CO)C(=O)Cc2cc(NC(=O)Cc3ccccc3)ccc2O[C@@H]1CN(C)Cc1ccc(Oc2ccccc2)cc1`, the outcome was “inactive”. For `O=C(COc1cccc(C(F)(F)F)c1)Nc1ccc(S(=O)(=O)N2CCCC2)cc1`, the outcome was “inactive”. With `O=C(OCCOc1ccc(Br)cc1)c1cnccn1` the outcome was “inactive”. With `O=C(c1cnccn1)N1CCN(C/C=C/c2ccccc2)CC1` the outcome was “inactive”. In the case of `C[C@H]1CN([C@@H](C)CO)C(=O)c2cc(NC(=O)C3CC3)ccc2O[C@@H]1CN(C)CC1CCCCC1`, the outcome is reported as “inactive”. For `C[C@H](CO)N1C[C@H](C)[C@H](CN(C)Cc2ccc(C(F)(F)F)cc2)Oc2c(NC(=O)Nc3cccc4ccccc34)cccc2C1=O`, the outcome was “inactive”. For `C[C@@H]1CN([C@H](C)CO)C(=O)c2cc(NC(=O)Nc3cccc4ccccc34)ccc2O[C@@H](C)CCCCO[C@@H]1CN(C)Cc1ccc2c(c1)OCO2`, the outcome was “inactive”. In the case of `COc1ccc(NC(=O)Nc2ccc3c(c2)C(=O)N([C@@H](C)CO)C[C@H](C)[C@@H](CN(C)Cc2ccc(C(F)(F)F)cc2)OCCCC[C@H](C)O3)cc1`, the outcome is reported as “inactive”. With `C[C@@H]1CN([C@@H](C)CO)C(=O)c2cccc(NC(=O)C3CCOCC3)c2O[C@@H]1CN(C)S(=O)(=O)c1cn(C)cn1` the outcome was “inactive”. For `COC(=O)[C@H]1[C@H](CO)[C@H]2Cn3c(ccc(C4=CCCCC4)c3=O)[C@H]2N1CC1CCCCC1`, the outcome was “inactive”.
